The subject of one test is MCC-13. Put plainly: qHTS assay to identify novel small-molecules to repurpose for Merkel cell carcinoma treatment (AID 1296009). Further: nearly all actives have a fitted effect of over 60% in size. As to conditions: MCC and control cell lines, CellTiter-Glo viability, 72 h; series mostly up to 46 µM. In a few lines:
(§1)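 qHTS format: cells treated with library compounds in DMSO across 8 (NPC) or 11 (MIPE) concentrations. Readout after 72 hr at 37 degree celsius was CellTiter-Glo luminescence.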
For orientation: In qHTS, concentration-response curves come from the screen itself.

A further test relates to MCC-26. The description is as above. As to conditions: MCC and control cell lines, CellTiter-Glo viability, 72 h; series mostly up to 46 µM. The method, boiled down:
as §1
In general terms: Cellular ATP, detected with luciferase, serves as a proxy for viable cell number.

For another test, the system named is MKL-1. The test is described as above. As to conditions: MCC and control cell lines, CellTiter-Glo viability, 72 h; series mostly up to 46 µM. The method, boiled down: as §1
The next test concerns MKL-2. The description is as above. As to conditions: MCC and control cell lines, CellTiter-Glo viability, 72 h; series mostly up to 46 µM. In a few lines: as §1
The subject of the next test is NIH3T3. The description is as above. As to conditions: MCC and control cell lines, CellTiter-Glo viability, 72 h; at 44.8 µM (top of the series) unless noted. The method, boiled down:
as §1

The subject of a further test is UISO. Described as above. As to conditions: MCC and control cell lines, CellTiter-Glo viability, 72 h; series mostly up to 46 µM. In a few lines: as §1
A further test deals with WaGa. The test is described as above. As to conditions: MCC and control cell lines, CellTiter-Glo viability, 72 h; series mostly up to 46 µM. The method, boiled down:
as §1

Another test concerns C33A. Put plainly: Primary qHTS to identify gynecologic anti-cancer compounds using libraries of approved drugs and bioactive compounds (AID 1345084). Further: nearly all actives have a fitted effect of over 55% in size. As to conditions: Gynecologic cancer cell panel viability, ATPlite luminescence, 48 h; series mostly up to 57.5 µM. In a few lines: (§2)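 ATP-based viability (ATPlite), 1,000 cells/well, 16 h pre-incubation, 48 h compound at 37 C, 5% CO2, 15 min RT before read.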

A further test relates to CAOV3. The description is as above. As to conditions: Gynecologic cancer cell panel viability, ATPlite luminescence, 48 h; series mostly up to 57.5 µM. In a few lines: as §2
In the next test the test system is CASKI. The test is described as above. As to conditions: Gynecologic cancer cell panel viability, ATPlite luminescence, 48 h; series mostly up to 57.5 µM. The method, boiled down:
as §2

The subject of the next test is Es-2. The description is as above. As to conditions: Gynecologic cancer cell panel viability, ATPlite luminescence, 48 h; series mostly up to 57.5 µM. In a few lines:
as §2

The next test has as its system HeLa. Described as above. As to conditions: Gynecologic cancer cell panel viability, ATPlite luminescence, 48 h; series mostly up to 57.5 µM. The method, boiled down:
as §2

The subject of another test is Hek293T. The test is described as above. As to conditions: Gynecologic cancer cell panel viability, ATPlite luminescence, 48 h, control line for the selectivity index; series mostly up to 57.5 µM. The method, boiled down:
as §2

Another test deals with JEG-3. The description is as above. As to conditions: Gynecologic cancer cell panel viability, ATPlite luminescence, 48 h; series mostly up to 57.5 µM. In a few lines:
as §2

The test system of a further test is OV90. The description is as above. As to conditions: Gynecologic cancer cell panel viability, ATPlite luminescence, 48 h; series mostly up to 57.5 µM. The method, boiled down:
as §2

The next test relates to PA-1. The test is described as above. As to conditions: Gynecologic cancer cell panel viability, ATPlite luminescence, 48 h; series mostly up to 57.5 µM. In a few lines:
as §2

The test system of a further test is SKOV3. Described as above. As to conditions: Gynecologic cancer cell panel viability, ATPlite luminescence, 48 h; series mostly up to 57.5 µM. The method, boiled down:
as §2

The next test has as its system Tov-21-G. The test is described as above. As to conditions: Gynecologic cancer cell panel viability, ATPlite luminescence, 48 h; series mostly up to 57.5 µM. In a few lines: as §2
The test system of the next test is Tov112D. The test is described as above. As to conditions: Gynecologic cancer cell panel viability, ATPlite luminescence, 48 h; series mostly up to 57.5 µM. The method, boiled down: as §2
Test [1] can be described thus: Drug repurposing screens with cells derived from glioblastoma tumor samples (AID 1345199). Further: nearly all actives have a fitted effect of over 40% in size. Further: potency means the concentration at half of the fitted maximal effect. As to conditions: GBM patient neurospheres viability, ATP luminescence, 48 h. The method, boiled down:
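Four patient lines of CD133+ GBM neurospheres were screened at several concentrations; hits were retested in those lines plus three slower-growing GBM lines, using 48-hour treatment and ATP-based viability.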

The mark [2] stands for this setting: at 45.9 µM (top of the series), tumour line B.
[3] abbreviates: at 45.9 µM (top of the series), tumour line D.
[4] abbreviates: at 46 µM (top of the series), tumour line A.
The mark [5] stands for this setting: at 46.1 µM (top of the series), tumour line C.

Our source for the Potency, outcome and activity, negative = cell killing values is PubChem BioAssay (NCATS).

Results filed as inconclusive are left out. Values without a mark were called inactive. Activity calls are given as the source filed them. The call rests on the fitted dose curve; in most records, active means well fitted curve in the direction sought with a large enough effect; inconclusive means small, poorly fitted or top-dose-only effect, or another doubt; inactive means no such curve, though single readings can be large; an effect the other way counts as inactive or inconclusive.
On the % scale 0 is the no-effect control and ±100 the full control effect.

In the case of `C[C@@H]1CCN(C(=O)[C@H](CCCN=C(N)N)NS(=O)(=O)c2cccc3c2NC[C@H](C)C3)[C@@H](C(=O)O)C1`, the Potency entry with MCC-13, with MCC-26, in the test with MKL-1, in the test on MKL-2, in the test with UISO and in the test on WaGa was “inactive” throughout. The Potency result in the test with C33A, in the test with CAOV3, in the test on CASKI, with Es-2, in the test with HeLa and in the test on Hek293T was “inactive” each time. In addition, the Potency result in the test with JEG-3, with OV90, with PA-1, in the test with SKOV3, in the test with Tov-21-G and in the test with Tov112D was “inactive” throughout. Moreover, in the test with NIH3T3, the call was inactive. For the same compound, the activity, negative = cell killing in [1] (setting [2]) was 7.31%; in test [1] (setting [3]), -6.42%; in test [1] (setting [4]), -6.41%; in test [1] (setting [5]) it was -2.45%.
`Cc1c(Cl)cccc1Nc1ccccc1C(=O)O`: the Potency entry in the test on MCC-13, in the test with MCC-26, in the test with MKL-1, in the test with MKL-2, in the test on UISO and with WaGa was “inactive” throughout. Further, the Potency entry in the test with C33A, with CAOV3, in the test with CASKI, with Es-2, in the test on HeLa and in the test with Hek293T was “inactive” throughout. Besides, the Potency result with JEG-3, in the test on OV90, in the test with PA-1, in the test on SKOV3, in the test with Tov-21-G and in the test on Tov112D was “inactive” in each case. Further, in the test on NIH3T3, the call was inactive. For the same compound, the activity, negative = cell killing is -21.5% in test [1] (setting [2]), -17% in test [1] (setting [3]) and -5.72% in test [1] (setting [5]).
Regarding `NC1CCN(c2cccc(Cl)n2)CC1`, the Potency result in the test with MCC-13, in the test on MCC-26, in the test on MKL-1, in the test on MKL-2, in the test on UISO and with WaGa was “inactive” throughout. Besides, the Potency result in the test with C33A, in the test on CAOV3, in the test on CASKI, in the test with Es-2, in the test on HeLa and with Hek293T was “inactive” each time. In addition, the Potency entry in the test with JEG-3, in the test on OV90, in the test on SKOV3, in the test on Tov-21-G and with Tov112D was “inactive” in each case. Also, the compound was called inactive with NIH3T3. Moreover, the activity, negative = cell killing is -8.95% in [1] (setting [2]), 3.86% in test [1] (setting [3]) and -16% in test [1] (setting [5]). In addition, in test [1] (tumour line A), the Potency was 11.2 µM (active).
Regarding `[O-][n+]1cccc(CO)c1`, the Potency result in the test with MCC-13, in the test on MCC-26, in the test on MKL-1, with MKL-2, in the test on UISO and in the test on WaGa was “inactive” each time. Besides, the Potency result in the test with C33A, in the test with CAOV3, with CASKI, in the test on Es-2, with HeLa and in the test with Hek293T was “inactive” in each case. Moreover, the Potency result with JEG-3, in the test on OV90, in the test on PA-1, in the test on Tov-21-G and in the test with Tov112D was “inactive” throughout. Moreover, the compound was classed as inactive in the test on NIH3T3. The activity, negative = cell killing in test [1] (setting [2]) is -6.72%; in [1] (setting [3]), -10.2%; in test [1] (setting [4]), -20.8%; in [1] (setting [5]), -13.8%.
Consider `CCN(CC)C(C)CN1c2ccccc2Sc2ccccc21` (stereo not given), for which the Potency entry in the test on MCC-13, in the test with MCC-26, in the test on MKL-1, with MKL-2, in the test on UISO and with WaGa was “inactive” each time. Besides, the Potency entry with C33A, with CASKI, in the test on Es-2, in the test with HeLa, with Hek293T and with JEG-3 was “inactive” throughout. Moreover, the Potency result with OV90, in the test on PA-1, with SKOV3, with Tov-21-G and in the test with Tov112D was “inactive” in each case. Further, in the test with NIH3T3, the result was inactive. Also, the activity, negative = cell killing in test [1] (at 20 µM (top of the series), tumour line C) was -5.52%; in [1] (at 21.2 µM (top of the series), tumour line B), -16.2%. In addition, the Potency in test [1] (tumour line A) is 10 µM (active).
